Source: PubChem BioAssay
FBPA coupling cs: coupling enzyme interference in Giardia aldolase counter-screen. 290,000 compounds, 0.67% hits. AID 2472. activity change, negative = inhibition, % at 58.2 µM, hits read low. coupling enzyme system counterscreen, AmpLite Red fluorescence; in the data active means activity change below about -30%
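Fluorescence at 525 nm excitation and 598 nm emission measured inhibition of the coupled detection system without aldolase. Compounds (at 57.5 uM final) were preincubated 10 min at room temperature with coupling enzyme reagent before a 20 min substrate/AmpLite Red step.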
Giardia killer: Giardia lamblia killing; Giardia lamblia trophozoite viability; activity change, % at 7.66 µM, hits read low; 340,000 compounds, 0.15% hits; in the data active means activity change below about -80%; inconclusive means between about -30% and that limit;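 further: parasites exposed to compound for two days anaerobically before the ATP read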
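ATP-content bioluminescence gauges trophozoite survival. Cells (100/well) receive compound and incubate anaerobically for 48 hrs at 37 deg C; detection reagent follows for 15-30 min at room temperature.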
Sfp inh: blocks B. subtilis Sfp PPTase activity | Q9F4F7 | Biochemical Sfp PPTase activity, qHTS | Potency, µM, usual class: inhibitors | 310,000 compounds, 3.5% hits | AID 1490;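 further: the enzyme is Sfp with the accession as filed and its product quenches rhodamine fluorescence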
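Fluorescence-quenching assay with 15 nM Sfp, 5 uM rhodamine-CoA and 12.5 uM BHQ-2-labelled ybbR peptide in pH 7.6 Hepes/MgCl2 buffer. Enzyme was pre-incubated with compound for 15 min at room temperature. Rate was taken from the 30-min fluorescence change (525/598 nm).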
ELG1 DNA repair: ELG1-dependent DNA repair inhibition | AID 504467 | Potency, µM (series often up to 46.1 µM), actives largely listed as inhibitors | HEK293T ELG1-luciferase reporter, luminescence, 16 h; DNA damage induced by 5-fluorouridine | 330,000 compounds, 2.3% hits; further: nearly all actives have a fitted effect of over 55% in size
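DMSO vehicle served as the neutral condition. Each well held 2,000 cells given 5-fluorouridine plus compound; after 16 hr at 37 °C/5% CO2, ONE-Glo was added and luciferase measured 30 min later.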
Of the large screens only hits and unclear results are named; the others gave an inactive call. An excerpt weighted towards active compounds, which were near 5.5% of everything screened. Unless noted, the call rests on the fitted dose curve; in most records, active means well fitted curve in the direction sought with a large enough effect; inconclusive means small, poorly fitted or top-dose-only effect, or another doubt; inactive means no such curve, though single readings can be large; an effect the other way counts as inactive or inconclusive.

O=c1cc2oc3cc(O)c(O)cc3c(-c3ccccc3O)c-2cc1O	Sfp inh 79µM, ELG1 DNA repair inconclusive
COc1c(C)cc(Br)cc1C(=O)Nc1cccc(-c2nc3ncccc3o2)c1	ELG1 DNA repair 18µM
Cc1sc2ncnc(NCCN3CCOCC3)c2c1C	ELG1 DNA repair 18µM
CN(C)C(CNC(=O)c1cccc(S(=O)(=O)NCc2ccccc2)c1)c1ccccc1 (configuration not stated)	none (no result: FBPA coupling cs, Sfp inh)
CCOC(=O)CN1NC2(CCCCCCC2)NC1=S	Sfp inh 40µM
Cc1cc2c(nc1C)CCCCN2C[C@H](O)CN1CCCc2nc(-c3ccc(Br)cc3)ccc21	none (no result: Giardia killer, ELG1 DNA repair)
CCCCC(=O)Nc1ccccc1C(C)C	none (no result: Giardia killer)
O=C(CN1C(=O)c2ccccc2C1=O)Nc1sc2c(c1C(=O)NCC1CCCO1)CCC2 (configuration not stated)	none
CCCN(CCC(=O)Nc1cc(OC)cc(OC)c1)CC1CC1	FBPA coupling cs -36, Sfp inh inconclusive
COc1ccc(C2=C(N)c3ccccc3C2=O)cc1	ELG1 DNA repair inconclusive
C(#Cc1ccccc1)C[N+]1(CC#Cc2ccccc2)CCCCC1	ELG1 DNA repair inconclusive
CN1C(=O)C(C)(C)c2cc(S(=O)(=O)N3CCCC(C(=O)NCc4ccc(Cl)cc4)C3)ccc21 (configuration not stated)	ELG1 DNA repair 15µM
CCN(CC)C(=O)c1ccc(NS(=O)(=O)c2ccc3[nH]c(=O)[nH]c3c2)cc1	ELG1 DNA repair 18µM (no result: FBPA coupling cs)
Cc1cc(O)c(-c2cc(C(=O)Nc3ccc(S(=O)(=O)N4CCOCC4)cc3)[nH]n2)cc1C	ELG1 DNA repair inconclusive
CCOC(=O)c1sc(=S)n(-c2ccc(OC)cc2)c1N	none
CN(C)S(=O)(=O)c1ccc(C(=O)Nc2nnc(-c3cccs3)o2)cc1	ELG1 DNA repair inconclusive
COC(=O)c1ccccc1NC(=O)Cn1c(CCC(=O)O)ccc1-c1cccs1	Sfp inh 56µM
CC1CCN(C(=O)CSCC(=O)Nc2nc(-c3cccs3)cs2)CC1	ELG1 DNA repair inconclusive
CN(Cc1ccco1)c1ccnc(-c2ccoc2)n1	Sfp inh 50µM (no result: Giardia killer, ELG1 DNA repair)
COc1ccc(C(=O)NCc2n[nH]c(=S)n2-c2ccccc2)cc1OC	Sfp inh 56µM
CC(C)CCNCC(O)CON=C1c2ccccc2-c2ccccc21 (configuration not stated)	Sfp inh 35µM, ELG1 DNA repair inconclusive
CCOc1ccc(OCC)c(NC(=O)C2CCN(c3cnccn3)CC2)c1	none (no result: FBPA coupling cs)
CCC(c1nnnn1CS(=O)(=O)c1ccc(C)cc1)N1CCN(c2nc3ccccc3s2)CC1 (configuration not stated)	ELG1 DNA repair 8.2µM
CCOc1ccc(NS(=O)(=O)c2cccc(C(=O)NCC3(N(C)C)CCCCC3)c2)cc1	none (no result: FBPA coupling cs, Sfp inh)
O=S(=O)(c1ccccc1)c1nc(-c2ccco2)oc1N1CCCCCC1	Sfp inh 63µM
COc1cccc(C2=Nn3c(nnc3-c3cccc(OC)c3OC)SC2)c1	none (no result: Giardia killer, ELG1 DNA repair)
O=C(c1ccccc1)c1ccc(OCC(O)CNCc2cccc(Cl)c2)cc1 (configuration not stated)	Sfp inh 89µM
CN(C)S(=O)(=O)c1cccc(C(=O)C2=C3SC=C(c4ccccc4)N3CC2)c1	Sfp inh 56µM
COc1ccc(OC)c(C=NNC(=O)c2ccc(NS(=O)(=O)c3cccs3)cc2)c1	none (no result: FBPA coupling cs, Sfp inh)
CCOc1ccc(NC(=O)CSc2nnc(C)n2CC)cc1	none
Cc1ccc(N2C(=O)N(CC(=O)Nc3cccc(Cl)c3)C(=O)C2C)cc1 (configuration not stated)	none (no result: FBPA coupling cs, Sfp inh)
CCOC(=O)CS(=O)(=O)c1nc(-c2ccccc2)cc(C(F)(F)F)n1	Sfp inh 50µM, ELG1 DNA repair inconclusive
c1ccn2cc(-c3ccc4c(c3)OCO4)cc2c1	Sfp inh 56µM, ELG1 DNA repair inconclusive
COc1ccc(CNC(=O)c2cc3c(C)nc4ccccc4c3o2)c(OC)c1	ELG1 DNA repair 5.8µM
Cc1ccc(/C=C/C(=O)N2CC(C)CC(C)C2)o1 (configuration not stated)	Sfp inh 16µM
CCn1cc([N+](=O)[O-])c(=O)c2cc(F)c(N3CCOCC3)cc21	Giardia killer inconclusive, Sfp inh inconclusive
O=C(NC1CC(=O)N(c2ccc3c(c2)OCCO3)C1)c1c(F)cccc1Cl (configuration not stated)	none (no result: FBPA coupling cs, Sfp inh, ELG1 DNA repair)
COCCNC(=O)c1cnn2c1NC(c1ccco1)CC2C(F)(F)F (configuration not stated)	none
Cc1ccc(NC(=O)CSc2nnc3ccc(-c4ccncc4)nn23)cc1	ELG1 DNA repair 5.8µM (no result: FBPA coupling cs, Sfp inh)
CC(Sc1n[nH]c(=O)[nH]c1=O)C(=O)OCc1ccccc1 (configuration not stated)	Sfp inh 79µM (no result: ELG1 DNA repair)
CCOc1ccc(C(C)=O)cc1CN1C(=O)c2ccccc2S1(=O)=O	none
CSc1nc(N(C)CCO)c2sc3nc(-c4ccco4)c4c(c3c2n1)CCC4	Sfp inh 79µM
CCNc1nc2c(c(=O)n(C)c(=O)n2C)n1Cc1ccc(Cl)cc1	none
C=CCN(C(=O)Cn1nc(C)n2c(cc3cc(C)ccc32)c1=O)c1ccccc1	none
